Laboratory results taken from the antibiotic and cytotoxicity screens of Wong et al. (2023).
Screen size: about 39,000 compounds; about 3,300 (8.5%) were called active. The sample as a whole holds a higher share of actives than the screen did.

tested on: HepG2; test: cytotoxicity call (relative viability < 0.9); conditions: 10 µM

| Structure (SMILES) | cytotoxicity call |
| --- | --- |
| COc1cccc(S(=O)(=O)N(C)C[C@H]2OCc3cnnn3CCCC(=O)N([C@@H](C)CO)C[C@H]2C)c1 | inactive |
| C[C@@H]1CN([C@@H](C)CO)S(=O)(=O)c2ccc(-c3ccc(C(=O)N(C)C)cc3)cc2O[C@@H]1CN(C)C(=O)C1CCOCC1 | inactive |
| O=C1CN(/N=C/c2ccc([N+](=O)[O-])o2)C(=O)N1 | active |
| C[C@H](CO)N1C[C@H](C)[C@@H](CN(C)C(=O)Cc2cccnc2)Oc2cc(C#CC3(O)CCCC3)ccc2S1(=O)=O | inactive |
| O=C(O)[C@H]1CCS(=O)(=O)C1 | inactive |
| CCOC(=O)c1c(CNCCN(CC)CC)n(-c2ccccc2)c2cc(Br)c(OC)cc12 | active |
| CCCCN(CCCC)CCCOC(=O)c1ccc(N)cc1.O=S(=O)(O)O | inactive |
| CN(C)Cc1c(C(=O)N/N=C/c2ccncc2)nnn1-c1nonc1N | active |
| C[C@@H]1CN([C@H](C)CO)C(=O)c2cccc(NC(=O)Nc3cccc4ccccc34)c2O[C@@H]1CN(C)S(=O)(=O)c1ccccc1 | inactive |
| C[C@@H]1CCCCO[C@H](CN(C)C(=O)NC2CCCCC2)[C@H](C)CN([C@@H](C)CO)C(=O)c2cc(NC(=O)Cc3ccccc3)ccc2O1 | inactive |
| C#CC1(O)CCC2C3CCc4cc(OC5CCCC5)ccc4C3CCC21C (stereo not drawn) | inactive |
| C[C@@H]1CN([C@@H](C)CO)C(=O)c2cc(NC(=O)Nc3ccc(C(F)(F)F)cc3)ccc2O[C@@H](C)CCCCO[C@@H]1CN(C)C(=O)Nc1cccc2ccccc12 | inactive |
| COc1ccc(cc1)S(=O)(=O)N1C[C@]2(C1)CN([C@@H](CO)c1c2c2ccc(cc2n1C)OC)C(=O)c1cccnc1 | inactive |
| C[C@@H]1CN([C@@H](C)CO)C(=O)c2cc(NC(=O)Nc3ccc(F)cc3)ccc2O[C@H]1CN(C)S(C)(=O)=O | inactive |
| C[C@H](CO)N1C[C@H](C)[C@H](CN(C)S(=O)(=O)c2ccc(F)cc2)Oc2ccc(NC(=O)CCCN(C)C)cc2C1=O | inactive |
| COc1ccccc1C(=O)Nc1ccc2c(c1)C(=O)N(C)[C@H]1CC[C@@H](CC(=O)NCc3ccc(Cl)c(Cl)c3)O[C@@H]1CO2 | active |
| CC(CN)(Cc1ccccc1Cl)C(=O)O (stereo not drawn) | inactive |
| C[C@@H]1CCCCO[C@@H](CN(C)CC2CCCCC2)[C@H](C)CN([C@@H](C)CO)C(=O)c2cc(NC(=O)Nc3ccccc3)ccc2O1 | inactive |
| C[C@H](CO)N1C[C@H](C)[C@H](CN(C)C(=O)C2CCC2)Oc2cc(C#Cc3ccncc3)ccc2S1(=O)=O | active |
| C[C@H]1CN([C@@H](C)CO)C(=O)CCCn2cc(nn2)CO[C@H]1CN(C)S(=O)(=O)c1ccccc1C#N | inactive |
| C[C@@H]1CN([C@H](C)CO)C(=O)c2cc(NC(=O)Nc3cccc4ccccc34)ccc2O[C@@H](C)CCCCO[C@@H]1CN(C)S(=O)(=O)c1cn(C)cn1 | inactive |
| COCC#Cc1ccc2c(c1)O[C@H](CN(C)S(=O)(=O)c1cccc(F)c1)[C@@H](C)CN([C@H](C)CO)S2(=O)=O | inactive |

| Structure (SMILES) | cytotoxicity call |
| --- | --- |
| COc1ccc(OCCC(=O)NN)cc1 | inactive |
| COc1ccc(CN(C)C[C@@H]2OCCCC[C@@H](C)Oc3ccc(NC(=O)NC4CCCCC4)cc3C(=O)N([C@H](C)CO)C[C@H]2C)cc1 | inactive |
| C[C@@H]1CN([C@@H](C)CO)C(=O)Cc2cc(NC(=O)CCCN(C)C)ccc2O[C@@H]1CN(C)S(=O)(=O)c1ccc(Cl)cc1 | inactive |
| Cn1nc(CN2CCCC2=O)c2c1CNC2 | inactive |
| C[C@H]1CN([C@@H](C)CO)C(=O)Cc2cc(NS(C)(=O)=O)ccc2O[C@@H]1CN(C)S(=O)(=O)c1ccccc1 | inactive |
| C[C@H](CO)N1C[C@H](C)[C@H](CN(C)Cc2ccc(Oc3ccccc3)cc2)Oc2c(NC(=O)NC3CCCCC3)cccc2C1=O | active |
| CN1C(=O)c2cc(NC(=O)c3ccc(C(F)(F)F)cc3)ccc2OC[C@H]2O[C@H](CC(=O)NC3Cc4ccccc4C3)CC[C@H]21 | active |
| C[C@H]1CN([C@@H](C)CO)C(=O)Cc2cc(NC(=O)Nc3ccc(F)cc3)ccc2O[C@@H]1CN(C)CC1CCCCC1 | active |
| C[C@H](CO)N1C[C@H](C)[C@@H](CN(C)C(=O)Nc2cccc3ccccc23)OCCCC[C@H](C)Oc2ccc(NC(=O)Cc3ccccc3)cc2C1=O | inactive |
| N#CCC(=O)N1CCSCC1 | inactive |
| C[C@@H]1CCCCO[C@H](CN(C)C(=O)Nc2cccc3ccccc23)[C@@H](C)CN([C@@H](C)CO)C(=O)c2cc(NS(=O)(=O)c3ccccc3)ccc2O1 | inactive |
| COCC#Cc1ccc2c(c1)O[C@H](CN(C)C(=O)COC)[C@H](C)CN([C@@H](C)CO)S2(=O)=O | inactive |
| COc1ccc(S(=O)(=O)Nc2ccc3c(c2)C(=O)N([C@@H](C)CO)C[C@@H](C)[C@@H](CN(C)CC2CCCCC2)OCCCC[C@H](C)O3)cc1 | active |
| C[C@@H]1CN([C@@H](C)CO)C(=O)c2cc(NC(=O)Nc3cccc4ccccc34)ccc2O[C@@H]1CN(C)C(=O)Nc1ccccc1 | inactive |
| COc1ccc(S(=O)(=O)N(C)C[C@@H]2Oc3ccc(NC(=O)Cc4ccccc4)cc3CC(=O)N([C@@H](C)CO)C[C@H]2C)cc1 | inactive |
| C[C@@H]1CN([C@H](C)CO)C(=O)c2cc(NS(=O)(=O)c3ccc(F)cc3)ccc2O[C@@H]1CN(C)C(=O)Nc1ccc(C(F)(F)F)cc1 | inactive |
| C[C@H]1CN([C@@H](C)CO)C(=O)c2cccc(NS(C)(=O)=O)c2O[C@@H]1CN(C)Cc1ccc(C(=O)O)cc1 | inactive |
| COCC#Cc1ccc([C@@H]2[C@@H](CO)N3C(=O)CN(C(=O)C4CCOCC4)C[C@@H]23)cc1 | inactive |
| COc1ccc(NC(=O)[C@@H]2[C@H](c3ccc(C)cc3)CC(=O)N2C(=O)OCc2ccccc2)c2ncccc12 | inactive |
| C=C1[C@@H]2[C@H]3OC(=O)[C@@H](C)[C@@H]3[C@@H](O[C@@H]3O[C@H](CO)[C@@H](O)[C@H](O)[C@H]3O)CC(=C)[C@@H]2C[C@@H]1O | inactive |
| Cc1ccc2nc(SCc3c(C)c(C)cc(C)c3C)[nH]c2c1 | inactive |
